ST2 IL33 inh = inhibitors of human ST2 (IL1RL1) binding to IL-33, primary screen, biochemical, AlphaLISA. Interleukin-1 receptor-like 1 (Homo sapiens), Q01638. AlphaLISA ST2-Fc/biotin-IL-33 interaction, 1 h. inhibition, % for hits at 17 µM. 78,000 compounds, 2.3% hits. AID 1259354, 2018; in the data active = inhibition above about 30%
Target sequence (Q01638 whole entry, looked up): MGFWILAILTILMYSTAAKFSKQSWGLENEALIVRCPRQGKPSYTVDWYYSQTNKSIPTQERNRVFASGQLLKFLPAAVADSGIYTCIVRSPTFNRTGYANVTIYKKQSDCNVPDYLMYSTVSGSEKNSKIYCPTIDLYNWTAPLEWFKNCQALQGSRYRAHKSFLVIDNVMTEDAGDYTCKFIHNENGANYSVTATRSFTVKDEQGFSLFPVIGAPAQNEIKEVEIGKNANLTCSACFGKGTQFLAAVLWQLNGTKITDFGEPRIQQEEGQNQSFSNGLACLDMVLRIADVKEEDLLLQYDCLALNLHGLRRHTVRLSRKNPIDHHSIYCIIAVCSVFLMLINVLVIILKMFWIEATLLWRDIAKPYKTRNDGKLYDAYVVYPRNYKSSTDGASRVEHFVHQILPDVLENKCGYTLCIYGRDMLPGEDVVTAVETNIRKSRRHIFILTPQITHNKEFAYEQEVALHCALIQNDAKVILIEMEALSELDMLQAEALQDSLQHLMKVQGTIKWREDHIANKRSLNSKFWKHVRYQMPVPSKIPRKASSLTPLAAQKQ
An asterisk follows results filed as active; i = inactive. Shown is part of a subset that was picked to be rich in hits.

SMILES | ST2 IL33 inh
Brc1ccc(-c2cn3ccccc3n2)s1 | i
COc1ccccc1C(=O)N/C(=C\c1ccc2c(c1)OCO2)C(=O)NCCCCCC(=O)O | i
O=C1S/C(=C/c2cccc(Cl)c2)C(=O)N1CN1CCCCC1 | i
O=C(COC(=O)c1ccc(Cl)cc1)c1ccc(Br)cc1 | i
CNC(=O)CN(C1CCCCC1)S(=O)(=O)c1ccccc1 | i
O=C(Nc1ccc(N2CCOCC2)cc1)c1cccc([N+](=O)[O-])c1 | 30.0%*
CCN1CCN(C(=O)C2CCC(=O)N2C2CCCC2)CC1 (centres undefined) | i
O=C(Cn1nnnc1CN1CCCCCC1)NCCC1COc2ccccc2O1 (centres undefined) | i
CCSc1nnc2c(n1)OC(c1ccc(C(=O)O)cc1)N(C(=O)CC)c1ccccc1-2 (centres undefined) | i
Cc1c(Cl)cccc1N=Cc1nc(-c2ccc(Cl)cc2)oc1O | 33.0%*
Cc1ccc(/C=C(\C#N)c2nc(-c3ccc([N+](=O)[O-])cc3)cs2)cc1 | i
CS(=O)(=O)c1ccc(Cc2nc(CCc3ccccc3)n[nH]2)cc1 | i
COc1ccc(-c2oc3ncn(CCO)c(=N)c3c2-c2ccc(OC)cc2)cc1 | i
Cc1nc2ccccc2c2c1C(=O)N(c1ccc(F)cc1F)C2=O | i
COCCCN1C(=O)N(Cc2ccccc2)C(=O)C12CCN(Cc1c(F)cccc1Cl)CC2 | 32.0%*
CCn1c(CC2CCN(C(=O)c3cc4sccc4[nH]3)CC2)nn(C)c1=O | i
CN1CCN(C(=O)CN2C(=O)S/C(=C\c3ccc(Cl)cc3)C2=O)CC1 | i
CCOc1ccc([N+](=O)[O-])cc1C1Nc2ccccc2-c2nnc(SC)nc2O1 (centres undefined) | i
CCc1nc2nc(C)[nH]n2c(=O)c1NC(=O)Nc1ccc(F)cc1F | i
O=C1NC(=Nc2ccccc2)S/C1=C/c1ccccn1 | i
Fc1ccccc1N1CCN(Cc2ccco2)CC1 | i
O=C(Nc1ccccc1)N1C[C@@H]2C[C@H](C1)c1ccc(-c3ccccc3CN3CCOCC3)c(=O)n1C2 | i
COc1cc(OC)c(OC)cc1CN1CCN(c2cc(C)ccc2C)CC1 | 35.0%*
CC(C)C1CN(C(=O)c2cn(CCCN)nn2)CCC(=O)N1CC1CC1 (centres undefined) | i
COc1ccccc1NS(=O)(=O)c1ccc(Cl)cc1 | i
SMILES | ST2 IL33 inh
Cc1ccc(C2(O)CCN(Cc3cc(=O)n4ccc(C)cc4n3)CC2)nc1 | i
Cn1c(=O)n(Cc2ccccc2)c(=O)c2c1nc(Br)n2Cc1ccccc1 | i
CCOc1ccc(-c2nc3s/c(=C\c4ccc(C)o4)c(=O)n3n2)cc1 | i
Cn1cnc2cc(C(=O)N3CCNCC3C(=O)N3CCCC3)ccc2c1=O (centres undefined) | i
COc1ccc(N=C2NC(=O)C(CO)(CO)S2)cc1 | i
CN(C(=O)CCCn1c2ccccc2c(=O)c2ccccc21)C1CCCCC1 | i
Cc1ccc(-c2noc(COc3ccccc3Cl)n2)cc1 | i
CC(C)N(CCCNC(=O)C1CCCN1c1nnc(N2CCCC2=O)s1)Cc1ccccc1 (centres undefined) | 34.0%*
COc1ccccc1/C=C1\N=C(c2cccc(I)c2)OC1=O | i
CN(Cc1ccccc1)c1ncccc1CNC(=O)C1(C)CCCO1 (centres undefined) | 35.0%*
CCCCNc1nc2c(c(=O)n(C)c(=O)n2C)n1Cc1cccc(Cl)c1 | i
Cc1ccc(N2C(=O)CSC2c2ccccc2)cc1Cl (centres undefined) | i
CC(C)C1NC(=O)CNC(=O)C2CCCN2C(=O)C(Cc2c[nH]c3ccccc23)NC(=O)CNC(=O)C(C(O)c2ccc(O)cc2)NC(=O)CNC1=O (centres undefined) | i
Cc1cccc(NC(=O)C(C)N(c2ccccc2)S(C)(=O)=O)c1 (centres undefined) | i
O=C1c2c(O)ccc(O)c2C(=O)c2c(NCCNCCO)ccc(NCCNCCO)c21 | 82.0%*
COc1ccccc1NC(=O)CN(C)S(=O)(=O)c1ccccc1 | i
CNC(=O)N1C(=O)C(=O)c2ccccc21 | i
O=[N+]([O-])c1ccccc1-c1ccc(/C=C/c2ccncc2)o1 | 49.0%*
COc1ccc(-c2n[nH]c(C)c2Oc2ccccc2)c(O)c1 | i
O=c1oc(-c2ccccc2Cl)nc2ccc(Br)cc12 | i
CCn1cc(CN2CCC(N3CCCC3=O)CC2)c2ccccc21 | i
Cc1sc2ncnc(NC3CCCCCC3)c2c1S(=O)(=O)N1CCC(C)CC1 | i
C/C(=C\c1ccccc1)c1nc2ccc([N+](=O)[O-])cc2[nH]1 | i
C=CCOc1ccc(C(=O)N2CCOCC2)cc1 | 31.0%*
O=C(c1c(O)cc(O)cc1O)C(c1coc2cc(O)cc(O)c2c1=O)C(c1ccc(O)cc1)c1ccc(O)cc1 (centres undefined) | i
SMILES | ST2 IL33 inh
Cc1ccc(-n2[nH]c(=O)c(C=c3c(C)c(C#N)c4nc5ccccc5n4c3=O)c2O)cc1Cl | i
COCCN1CC(C(=O)NCc2ccc(C(F)(F)F)cc2F)CCC1=O (centres undefined) | i
CC(CCn1cccn1)n1ccnc1-c1ccccc1C(=O)O (centres undefined) | i
COc1ccc2cc(C(=O)Nc3ccccc3)c(=Nc3ccc(C#N)cc3)oc2c1 | i
COC(=O)CSc1nc2c(c(=O)[nH]1)C(C1CCCC1)Cc1ccccc1-2 (centres undefined) | i
CC(=O)c1ccc(NC(=O)O[C@@H]2CO[C@H]3[C@@H]2OC[C@@H]3NC(=O)NC2CCCCC2)cc1 | i
C=CCc1ccccc1OCCN1CCN(C)CC1 | i
O=C(c1cccc(Cl)c1)N1CCN=C1SCc1cccnc1 | i
CC1=C[C@@H](CNC(=O)c2cccnc2)[C@H](C(C)C)C[C@H]1CC(=O)NCc1ccc(C#N)cc1 | i
O=[N+]([O-])c1ccc(N2CCCC2)cc1NCC1CCCO1 (centres undefined) | 30.0%*
CC(C)c1cc(C2CCCN2C(=O)CCc2cn3ccccc3n2)no1 (centres undefined) | i
COc1ccc(/C=C2/C=C(c3cc(OC)ccc3OC)OC2=O)c(OC)c1 | 40.0%*
COc1ccccc1N1CCN(Cc2ccc(C(=O)O)cc2)CC1 | i
Cn1cc(CC(=O)NCC2CCCO2)c2ccccc21 (centres undefined) | i
CC(=O)Nc1ccc(NC(=O)NC2(c3ccccc3)CC2)cc1 | i
O=C(Nc1ccccc1[N+](=O)[O-])c1cc(I)ccc1Cl | 35.0%*
COc1ccc2nc(N=C(N)NC(=O)Cc3ccc(Cl)cc3)nc(C)c2c1 | 35.0%*
COc1cccc(C2=Nn3c(nnc3-c3ccccc3)SC2)c1 | i
CC(=O)Nc1ccc(N=Cc2cc(Br)cc(Cl)c2O)cc1 | i
Cc1cccc(C(C(=O)NCCc2sccc2C)N(C)C)c1 (centres undefined) | i
Brc1ccc(-c2cc3ccccn3c2)cc1 | 34.0%*
O=C1S/C(=C\c2ccccc2Cl)C(=O)N1c1ccc(O)cc1 | 38.0%*
CC(C)n1cc(CN2CCC(CCC(=O)N3CCN(c4ccccc4)CC3)CC2)cn1 | i

High-throughput results from PubChem.
